An excerpt weighted towards active compounds, which were near 5.2% of everything screened.
Vif inh = HIV Vif inhibition. HEK293T cells, Vif self-association by quenched fluorescence, imaging, 24 h. inhibition, % at 7.49 µM. 340,000 tested, 0.35% active. AID 602346; in the data active = inhibition above about 50%, passing the limit was not always enough
SKN-1 block = inhibitors of C. elegans SKN-1; C. elegans VP596 Pgst-4::GFP/RFP ratio, acrylamide-induced, 24 h; inhibition, % at 21.8 µM; 360,000 tested, 0.49% active; AID 624304;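 active = interference check ratio from 0.5 to 1.5 plus GFP to RFP signal ratio inhibition reaching or exceeding a fixed threshold, cut at about 30% in these data, passing the limit was not always enough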
esBAF inh = inhibitors of esBAF chromatin remodeling in mouse ES cells; 350,000 tested, 2% active; Bmi1-luciferase knock-in reporter, 24 h; 100% = twice the neutral-well signal; reporter increase, % at 12.5 µM; in the data active = activation above about 40%;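 also: 0% = median of the plate's neutral control wells and 100% = double that signal; a rise in the Bmi1 reporter signal indicates esBAF inhibition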
NR3A LBD binder = modulates the human NR3A ligand-binding domain; 340,000 tested, 2.5% active; NR3A LBD differential scanning fluorimetry, Tm shift; 0% = protein alone, 100% = glycine-bound protein; Tm shift relative to glycine control, % at 25 µM;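 active = melting temperature shift of at least 10% of the positive control shift, at one fixed dose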
SMARCA2 activ = activators of SMARCA2 function; MG213 cells, MMTV-luciferase reporter, dexamethasone, overnight; 370,000 tested, 1% active; activation, % at 9.1 µM; in the data active = activation above about 7.8%;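 also: 0% = vehicle wells and 100% = reference activator wells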
NadD inh = blocks S. aureus nicotinate mononucleotide adenylyltransferase. purified NadD enzyme, colorimetric absorbance read-out. inhibition, % at 20 µM. 360,000 tested, 0.78% active. AID 602399; in the data active = inhibition above about 26%
Numbers without * were called inactive; · = not tested or not shown.

SMILES	Vif inh	SKN-1 block	esBAF inh	NR3A LBD binder	SMARCA2 activ	NadD inh
COC(=O)c1ccc(N=Nc2ccccc2)cc1	6	10	76*	-1	3	-1
CCCOc1ccc(/C=C/C(=O)NCc2ccccc2)cc1	-4	11	·	12*	-2	-4
Cc1ccc(S(=O)(=O)Nc2ccc3c(c2)C(=O)N([C@@H](C)CO)C[C@@H](C)[C@H](CN(C)S(=O)(=O)c2ccccc2)O3)cc1	·	·	4	·	·	·
Clc1ccc(-c2cc3nc(NCc4cccc(Cl)c4)ccn3n2)cc1	-8	21	76*	·	2	3
Cc1cc(N/N=C/c2cccc(Cl)c2)nc(NCc2ccccc2)n1	-1	3	-4	15*	0	4
CCC(=O)N[C@@H]1CC[C@@H](CC(=O)NCc2ccc(OC)cc2)O[C@@H]1CO	·	·	-2	·	·	·
CN(/N=C/c1ccc(-c2ccc([N+](=O)[O-])cc2)o1)c1ccccc1	·	10	2	13*	3	-3
CO[C@H]1CN(C)C(=O)c2cc(NC(C)=O)ccc2OC[C@@H](C)N(CCC(F)(F)F)C[C@@H]1C	·	·	-3	·	·	·
S=C(Nc1ccccc1)Nc1ccc(OCc2ccc(Cl)cc2Cl)cc1	9	-2	-75	14*	-10	5
C[C@@H](O)C#Cc1ccc2c(c1)O[C@@H](CN(C)C(=O)CC1CC1)[C@@H](C)CN([C@@H](C)CO)S2(=O)=O	·	·	-12	·	·	·
CCNC(=S)N(Cc1ccc2c(c1)OCO2)C1CC(=O)N(c2ccc(F)cc2)C1=O (stereo not given)	·	-2	·	-1	-1	-6
N#CC1=C(N)N2C(=C(C#N)C1c1cccc(Br)c1)Nc1ccccc12 (stereo not given)	-19	9	·	24*	1	10
O=C(N[C@H]1CC[C@@H](CCNS(=O)(=O)Cc2ccccc2)O[C@@H]1CO)c1cnccn1	·	·	1	·	·	·
CN(C)c1ccc2nc3ccc(=O)cc-3sc2c1	·	86	-59	·	-6	11
O/N=C/c1ccc2ccccc2c1	8	8	-1	2	3	-3
Cc1ccc(S(=O)(=O)N/N=C2/CC(c3ccccc3)Oc3ccccc32)cc1[N+](=O)[O-] (stereo not given)	-11	4	41*	25*	-2	19
Cc1noc(C)c1S(=O)(=O)Nc1ccc2c(c1)C(=O)N([C@@H](C)CO)C[C@@H](C)[C@@H](CN(C)C(=O)Nc1cccc3ccccc13)O2	·	·	0	·	·	·
Fc1ccc(Cn2nnc(-c3ccc(CN4CCOCC4)cc3)n2)cc1	-25	36*	5	0	-3	-2
Clc1cccc(CSc2ccc(-c3ccco3)nn2)c1	-6	67*	·	0	0	-1
COc1ccc(S(=O)(=O)N[C@H]2C=C[C@H](CC(=O)NCCc3ccncc3)O[C@H]2CO)cc1	·	·	-4	·	·	·
C[C@H]1CN([C@@H](C)CO)S(=O)(=O)c2ccc(/C=C/c3ccccc3)cc2O[C@@H]1CN(C)Cc1cncnc1	·	·	-13	·	·	·
CN(C)c1ccc(-c2nnn(Cc3ccccc3Br)n2)cc1	1	0	94*	3	1	0
O=C(Nc1ccccc1O)c1ccc(NS(=O)(=O)c2cccc3cccnc23)cc1	-1	11	-13	20*	1	3
C[C@@H]1CN([C@@H](C)CO)C(=O)Cc2cc(NC(=O)C3CCCCC3)ccc2O[C@H]1CN(C)C(=O)NC1CCCCC1	·	·	3	·	·	·
CCCC#Cc1cnc2c(c1)C(=O)N([C@H](C)CO)C[C@@H](C)[C@H](CN(C)C(=O)c1ccc3c(c1)OCO3)O2	·	·	0	·	·	·
SMILES	Vif inh	SKN-1 block	esBAF inh	NR3A LBD binder	SMARCA2 activ	NadD inh
Cc1ccc(S(=O)(=O)n2c3ccc(Cl)cc3c3nc(C)sc32)cc1	6	23	-11	27*	-1	-5
C[C@H]1CN([C@@H](C)CO)C(=O)Cc2cc(NC(=O)Nc3ccccc3)ccc2O[C@H]1CN(C)C(=O)Nc1cccc2ccccc12	·	·	4	·	·	·
CCC(=O)N1[C@H](CO)[C@@H]2c3ccccc3N(C(=O)CC(F)(F)F)C[C@@H]21	·	·	5	·	·	·
CC(=O)N(C)C[C@H]1Oc2cc(-c3ccccc3F)ccc2S(=O)(=O)N([C@@H](C)CO)C[C@H]1C	·	·	5	·	·	·
COc1cccc2c1C(=O)c1c(O)c3c(c(O)c1C2=O)C[C@@](O)(C(=O)CO)C[C@@H]3O[C@H]1C[C@H](N)[C@@H](O)[C@H](C)O1	27	68	-83	-9	·	57*
O=c1c2ccccc2nnn1Cc1ccc(Br)cc1	9	36*	2	2	5	-10
CC(=O)Oc1ccc([C@@H]2COc3c(ccc4c3C=CC(C)(C)O4)C2)c(OC(C)=O)c1	-20	10	50*	-2	0	-1
COCCn1cnc2c(c1=O)c1nc3ccccc3nc1n2/N=C/c1ccc(OC)c(OC)c1	0	6	·	0	0	-7
C[C@H](CO)N1C[C@H](C)[C@@H](CN(C)C(=O)CCC(F)(F)F)OCCCC[C@H](C)Oc2ccc(NC(=O)Cc3ccccc3)cc2C1=O	·	·	1	·	·	·
C=CCn1cccc(C(=O)Nc2ccc(F)cc2)c1=O	-5	12	67*	3	5	-6
O=C(Nc1cccc(-c2cn3c(n2)SCC3)c1)c1ccc2ccccc2n1	-7	8	60*	-11	0	22
COc1cccc2sc(NN)nc12	-6	-7	·	-1	-1	-3
CCOC(=O)c1cnc(SCc2ccc(C(C)(C)C)cc2)nc1N	-27	2	-2	-9	-4	13
COc1ccc2cc(C(=O)Nc3ccc(O)cc3)sc(=O)c2c1OC	18	3	·	31*	-1	-1
O=C(N/N=C/c1cccc(O)c1)c1csc2ccccc12	0	24	35	22*	5	7
COc1cccc(C(=O)Nc2ccc(C(=O)c3ccccc3)cc2)c1	-16	27	42*	-6	-4	-5
C[C@H](CO)N1C[C@H](C)[C@H](CN(C)C(=O)NC2CCCCC2)Oc2ccc(NC(=O)Nc3ccc(F)cc3)cc2CC1=O	·	·	-1	·	·	·
C[C@@H]1CN([C@@H](C)CO)C(=O)c2cccc(NS(=O)(=O)c3ccc(Cl)cc3)c2O[C@H]1CN(C)S(=O)(=O)c1cn(C)cn1	·	·	-4	·	·	·
C/C(=N\NC(=O)CNc1cccc(C(F)(F)F)c1)c1cccc(Br)c1	1	6	·	8	-1	0
CCOC(=O)c1sc(NC(=O)c2cccnc2)c(C#N)c1C	14	16	8	1	-1	-1
COc1cccc(-n2cnc3sc(-c4ccccc4)cc3c2=O)c1	-16	-8	47*	0	0	-5
CC(=O)n1cc([C@H]2C=C(C(=O)NCc3ccccc3)O[C@@H](OCCCCO)C2)c2ccccc21	-7	-16	7	-4	2	6
CN(C)CC#Cc1ccc([C@@H]2[C@H](CO)N3CCCCN(C(=O)Nc4ccccc4F)C[C@@H]23)cc1	·	·	1	·	·	·
Cc1nn(-c2ccccc2)c(C)c1C(=O)OCC(=O)N(C)c1ccccc1	0	-4	13	1	-3	0
CC(C)NC(=O)N(C)C[C@H]1Oc2ncc(C#CC3(O)CCCC3)cc2C(=O)N([C@H](C)CO)C[C@H]1C	·	·	-2	·	·	·
O=C(Nc1ccccc1O)c1ccc(NC(=O)C2CC2)cc1	-2	10	23	23*	2	2
CC(Sc1ccccc1F)C(=O)Nc1ccc2c(c1)OCCO2 (stereo not given)	-4	-4	100*	2	5	-6

High-throughput results deposited in PubChem BioAssay by several laboratories.
